Screening results from PubChem BioAssay.
KB-3-1 tox: kills parental KB-3-1 adenocarcinoma cells; hit rate 1.4% among 400,000; KB-3-1 viability, CellTiter-Glo ATP luminescence, 72 h; Potency, µM (titrated, usually from 46.1 µM), usual class: cytotoxic; note: nearly all actives have a fitted effect of over 60% in size
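Screening of KB-3-1 cells (DMEM, 10% FBS, phenol-red free) ran from lowest to highest compound concentration; after 72 h at 37 °C viability was read luminescently and curves fitted.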
SW480 rereplic: inducers of DNA re-replication in SW480 colon cancer cells; Potency, µM (highest dose often 46.1 µM), usual class: activators; AID 624297; SW480 DNA re-replication, Hoechst DNA content imaging, 48 h; hit rate 1.8% among 340,000; note: nearly all actives have a fitted effect of over 55% in size
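Image-based read-out: total Hoechst fluorescence of nuclei (405 nm excitation, 500-530 nm emission), with hits raising the fraction of high-intensity nuclei. SW480 colon cells incubated 48 hr with compounds at 37 C.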
D3 antag: D3 dopamine receptor (human) antagonism. P35462. D3R cells, DiscoveRx beta-arrestin luminescence, antagonist mode; active compounds read low. max response, negative = inhibition, %. hit rate 2.5% among 360,000. AID 652054; in the data active = max response below about -50%; inconclusive = no clear call, values can overlap the other calls
Target sequence (P35462 whole entry, looked up): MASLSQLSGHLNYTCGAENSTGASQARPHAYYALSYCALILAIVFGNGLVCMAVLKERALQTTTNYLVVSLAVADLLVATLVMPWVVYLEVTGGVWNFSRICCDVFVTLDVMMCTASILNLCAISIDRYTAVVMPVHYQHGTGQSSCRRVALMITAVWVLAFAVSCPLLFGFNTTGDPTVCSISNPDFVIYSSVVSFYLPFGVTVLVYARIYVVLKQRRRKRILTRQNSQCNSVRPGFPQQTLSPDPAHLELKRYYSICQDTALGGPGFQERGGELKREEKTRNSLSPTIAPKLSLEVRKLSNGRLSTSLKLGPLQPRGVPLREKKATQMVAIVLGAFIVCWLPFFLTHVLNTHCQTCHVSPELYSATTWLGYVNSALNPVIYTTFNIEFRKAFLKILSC
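Cells plated overnight at 1500 cells/well, then exposed to library compounds with dopamine controls for 90 minutes at 37 degrees C. DiscoveRx reagent added for 30–60 minutes at room temperature; luminescence read, quantitative HTS format.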
MCF10A rereplic: induces DNA re-replication in MCF 10a normal breast cells; MCF 10A DNA re-replication, Hoechst nuclear intensity, 48 h; Potency, µM (series often up to 46.1 µM), most hits filed as activators; hit rate 2.9% among 350,000; AID 624296; note: nearly all actives have a fitted effect of over 50% in size
D3 ag: activates the human D3 dopamine receptor; AID 652048; D3R DiscoveRx beta-arrestin cells, luminescence, 90 min; hit rate 0.58% among 410,000; max activation, %; P35462; in the data active = max activation above about 30%
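Agonist-mode cell screen: cells plated at 1500/well and incubated overnight at 37 °C, then exposed to library compounds for 90 min at 37 °C. Detection reagent was added for 30–60 min at room temperature, and luminescence was read.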
KB-V1 cytotox: KB-V1 MDR subline cytotoxicity. Potency, µM (highest dose often 46.1 µM), actives largely listed as cytotoxic. hit rate 3.4% among 400,000. KB-V1 MDR cells viability, CellTiter-Glo, 72 h; note: nearly all actives have a fitted effect of over 60% in size
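Drug-selected KB-V1 cells, grown in DMEM lacking phenol red with 10% FBS, receive compound titrations; after three days at 37 degrees C, surviving cell ATP is quantified by CellTiter-Glo luminescence and responses normalized and curve-fitted.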
A number is an active result; 0 = inactive; ? = inconclusive; - = not tested or not shown. Hits are enriched below; roughly 8.9% of the tested compounds scored in any of these assays. Unless noted, calls come from the whole dose curve; as a rule, active = well fitted curve in the direction sought with a large enough effect; inconclusive = small, poorly fitted or top-dose-only effect, or another doubt; inactive = no such curve, though single readings can be large; an effect the other way counts as inactive or inconclusive.

SMILES	KB-3-1 tox	SW480 rereplic	D3 antag	MCF10A rereplic	D3 ag	KB-V1 cytotox
O=C(CCCN1CCN(c2ccccc2)CC1)c1ccc(F)cc1	0	-	-102	-	0	0
Cc1cccc(NC(=O)/C(C#N)=C/c2ccc(Sc3ccccc3)o2)c1C	0	?	0	18µM	0	0
c1ccc(-c2nc(N3CCCCCC3)c3ccccc3n2)nc1	3.7µM	0	-127	?	0	?
CC(C)CC1OC(C(C)C)Cc2[nH]c(=S)[nH]c(=O)c21 (centres undefined)	0	-	-50.7	-	0	0
O=C(C1CCN(S(=O)(=O)c2cccnc2)CC1)N1CCN(c2ccc(Cl)cc2)CC1	13µM	0	0	0	0	6.5µM
O=S(=O)(c1ccc2ccccc2c1)n1nc(-c2ccco2)nc1NCc1cccc(Cl)c1	0	-	-	-	0	0
CNc1nc(-c2cccs2)cc(C(F)(F)F)c1C#N	0	5.8µM	0	18µM	0	0
Cc1ccc(NC(=O)COC(=O)c2ccccc2OCC(=O)N(C)C)cc1	?	-	-	-	-	0
COc1ccc(CN(C)C(c2ccccc2)c2nnnn2-c2ccccc2C)c(OC)c1C (centres undefined)	0	0	0	0	0	0
Cc1ccc(-n2c(C)cc(C(=O)CSc3nncs3)c2C)cc1	23µM	0	0	0	0	?
CCOC(=O)c1cc2c(OC)ccc(OC)c2n1CC(=O)c1ccccc1	0	?	0	23µM	0	0
COc1ccc(-n2c(SCC(=O)NCc3ccccc3)nc3n[nH]c(C)c3c2=N)cc1	-	-	-	-	0	-
Cc1ccc(Cl)cc1NC(=S)N1CCCCCC1	0	0	0	0	0	0
Cc1cccc(N2CCN(C(=O)C3CCN(c4ncnc5c4nc4n5CCCCC4)CC3)CC2)c1C	?	0	0	?	0	0
Cc1ccc2c(c1)NC(=O)CC(c1ccccc1)=N2	0	0	0	0	0	0
COc1ccc(OC)c2sc(N(Cc3cccnc3)C(C)=O)nc12	0	-	-	-	0	0
COc1ccc(C=CC(=O)C=CC=Cc2ccccc2)cc1	?	21µM	0	?	0	0
COc1cccc(Cn2c(=O)n(Cc3ccco3)c(=O)c3oc4ccccc4c32)c1	-	-	-	-	0	-
Cc1ccc(/C=C2/SC(=S)N(c3ccc(S(=O)(=O)Nc4nccs4)cc3)C2=O)cc1	0	0	?	0	0	0
CC(C)CCNC(=O)Nc1cc(C(=O)NCc2cccc(F)c2)ccc1N1CCCC1	?	-	-	-	0	0
Clc1cccc(OCCN2CCCC2)c1	0	0	-72.8	0	0	0
CCc1cccc(OCC(=O)Nc2ccc(S(=O)(=O)Nc3ncccn3)cc2)c1	0	-	-	-	0	0
CCc1ccc(-n2nc(C)c3c(C)cc(=O)n(CC(=O)Nc4ccccc4C(=O)OC)c32)cc1	0	-	-	-	0	0
O=C(NNC1CCN(Cc2ccccc2)CC1)c1ccccc1	?	0	0	0	0	0
CCOC(=O)C1CCCN(C(=O)c2sc3nc(-c4ccc(F)cc4)cn3c2C)C1 (centres undefined)	0	0	0	0	0	?
SMILES	KB-3-1 tox	SW480 rereplic	D3 antag	MCF10A rereplic	D3 ag	KB-V1 cytotox
O=C1N[C@@H](Cc2ccccc2)C(=O)N2[C@@H]3N(S(=O)(=O)c4ccccc4)c4ccccc4[C@]3(Br)C[C@@H]12	0	0	?	?	0	0
Cc1nc(SCC(=O)NC(C)c2ccccc2)c2oc3ccccc3c2n1 (centres undefined)	0	0	0	?	0	5.2µM
CC(=O)c1cc(F)c(N2CCOCC2)cc1C	0	0	0	0	0	?
NC(=O)c1sc2nc3c(c(-c4ccc(Cl)cc4)c2c1N)CCCC3	?	?	0	?	0	2.91µM
COc1cc(OC)c(NS(=O)(=O)c2c(C(=O)N3CCC(C)CC3)c(C)n(C)c2C)cc1Cl	-	-	-	-	0	-
Cc1nc([N+](=O)[O-])c(Br)n1Cc1ccc(Cl)c(Cl)c1	?	?	-76.2	20.6µM	0	?
O=S1(=O)N=C(N2CCN(Cc3ccc4c(c3)OCO4)CC2)c2ccccc21	0	0	-81	0	0	0
Cc1ccc(OCCCN2CCC(C(O)(c3ccccc3)c3ccccc3)CC2)cc1	?	-	0	-	0	20.6µM
O=[N+]([O-])c1ccc(NN=Cc2ccccc2)nc1	0	?	0	0	0	0
O=C(CN1CCN(c2ccccc2)CC1)c1ccc2cc[nH]c2c1	0	0	-63	0	0	0
N=C(N)SCc1nc2ccccc2c(=O)n1-c1ccccc1Cl	0	0	0	?	0	23µM
COc1ccc(N2CCN(C(=O)Cc3ncc(C(F)(F)F)cc3Cl)CC2)cc1	0	0	0	0	0	20.6µM
C=CCn1c(SCC(=O)c2[nH]c(C)c(C(=O)OCC)c2C)nc2scc(-c3ccc(OC)cc3)c2c1=O	4.6µM	?	0	?	0	?
Cc1cccc(C)c1NC(=O)C(Cl)=C(Cl)Cl	18.4µM	?	0	0	0	?
CCc1ccc2oc(-c3ccc(NC(=O)c4cc(OC)c(OC)c(OC)c4)cc3)nc2c1	0	-	-	-	0	0
O=c1ccc(C(F)(F)F)cn1Cc1cc(=O)n2ccsc2n1	0	0	0	0	0	0
CCOC(=O)N1CCN(C(=O)c2cnn3c(C)c(Cc4ccc(C)cc4)c(C)nc23)CC1	0	0	0	0	0	3.7µM
COc1ccc(/C=N/NC(=O)CCSc2nc3ccccc3s2)cc1	?	10.3µM	0	?	0	0
Cc1ccc(/C=C/C(=O)c2ccc([N+](=O)[O-])o2)cc1	0	1.5µM	-62	3.3µM	0	?
COC(=O)c1cc2oc3ccccc3c2n1Cc1c(C)cc(C)cc1C	-	-	-	-	0	-
O=C(NCC1CCCO1)C1CCN(C2CCN(C(=O)CC3CCCC3)CC2)CC1 (centres undefined)	?	0	0	0	0	0
Cc1cccc2cc(C#N)c(NCCCn3ccnc3)nc12	0	?	0	?	0	15µM
Cc1c(Cl)cccc1NC(=O)N1CCC(CN2CCOCC2)CC1	-	-	-	-	0	-
CCN(C(=S)NC(=O)c1ccccc1Br)C1CCCCC1	0	0.517µM	0	0	0	0
c1ccc(CN2CCN(c3nc(-c4ccccc4)nc(-n4ccnc4)n3)CC2)cc1	?	21µM	-63	?	0	?
NS(=O)(=O)c1ccc(N/N=C/c2cn(-c3ccccc3)nc2-c2cccs2)c([N+](=O)[O-])c1	?	0	?	0	0	0
COc1ccc(OC)c(CNS(=O)(=O)c2c(C(=O)N3CCC(C)CC3)c(C)n(C)c2C)c1	-	-	-	-	0	-
CCOC(=O)Cc1ccc(NC(=O)n2ncc3cc(Cl)ccc32)cc1	0	-	-	-	0	?
O=C(CCCCCn1c(=O)c2sccc2n(CC(=O)Nc2cccc(Cl)c2)c1=O)NCc1ccc2c(c1)OCO2	-	-	-	-	0	-
